The campaign covered roughly 110,000 compounds. About 1,400 (1.3%) were called active.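 The calls were made as follows: active = Z score or B-score, a plate-position-corrected score, falls beyond the plate's 99.7% confidence bounds, in either direction; inactive = both scores lie inside the 99.7% bounds.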 The entries come from a sample that favours actives as a whole.
Biological target: Sodium-dependent dopamine transporter (Homo sapiens) (UniProt Q01959)
Assay: changed hDAT dopamine uptake under cocaine IC80, either direction, primary screen, cocaine antagonist project, cell-based, LLC-PK1 hDAT, [14C]-dopamine uptake, MLSMR (AID 449768);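 also: scored against the spread of the other compound wells on the same plate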
Settings: LLC-PK1 hDAT cells, [14C]-dopamine uptake with cocaine IC80; at 10 µM; actives deviate in either direction

Chain of Sodium-dependent dopamine transporter (Homo sapiens) (Q01959 whole entry, looked up): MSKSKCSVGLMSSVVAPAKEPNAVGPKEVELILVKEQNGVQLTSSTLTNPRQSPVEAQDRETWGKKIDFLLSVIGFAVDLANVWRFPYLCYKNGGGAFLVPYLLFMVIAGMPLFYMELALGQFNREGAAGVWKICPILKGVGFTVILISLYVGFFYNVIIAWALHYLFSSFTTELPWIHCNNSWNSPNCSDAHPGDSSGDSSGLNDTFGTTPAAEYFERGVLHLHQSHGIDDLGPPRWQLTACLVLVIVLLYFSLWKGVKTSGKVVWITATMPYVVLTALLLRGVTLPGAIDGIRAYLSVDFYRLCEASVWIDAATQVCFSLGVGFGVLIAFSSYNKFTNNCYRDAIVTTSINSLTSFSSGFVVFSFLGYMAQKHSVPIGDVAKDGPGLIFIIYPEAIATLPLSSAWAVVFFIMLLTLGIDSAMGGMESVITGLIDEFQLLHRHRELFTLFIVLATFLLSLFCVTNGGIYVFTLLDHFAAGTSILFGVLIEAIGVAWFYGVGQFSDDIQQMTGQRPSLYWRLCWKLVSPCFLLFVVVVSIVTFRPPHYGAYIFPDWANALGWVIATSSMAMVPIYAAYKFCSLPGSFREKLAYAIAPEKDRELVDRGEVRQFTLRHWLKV

Compound	B-score
COC(=O)C(NC(=O)c1ccc(OC)cc1)(Nc1ncc(S(=O)(=O)c2ccc([N+](=O)[O-])cc2)s1)C(F)(F)F (stereo not drawn)	1.29 (inactive)
O=C(c1ccccc1)c1cc(-c2ccccn2)c(N2CCOCC2)s1	1.13 (inactive)
COc1ccc(CN2CC[C@H]3C=CC[C@@H](C(=O)N4CCOCC4)[C@H]3C2=O)cc1OC	0.696 (inactive)
CC(=O)Nc1nonc1-c1nc2ccccc2n1Cc1ccccn1	3.49 (active)
CC(=O)Nc1sc2c(c1C(c1cccc(F)c1)N1CCN(CCO)CC1)CCCC2 (stereo not drawn)	0.298 (inactive)
CCOC(=O)c1[nH]c2ccc(OC)cc2c1NC(=O)N1CCOCC1	2.03 (inactive)
CC(C)[C@@H]1NC(=O)c2cc([N+](=O)[O-])cc(I)c2NCCC[C@@H](C(=O)NC(CC(=O)O)C(N)=O)NC(=O)[C@H](CO)NC1=O (stereo partly drawn)	-0.454 (inactive)
CCOC(=O)CNC(=O)CSc1nc2cccnc2n1CC	-8.17 (active)
Cc1ncn(C23CC4CC(CC(O)(C4)C2)C3)n1	-8.14 (active)
CCCC[C@@H]1CN=C(N)N1CCc1cccc(F)c1	-0.00752 (inactive)
CCOC(=O)CNC(=O)CSc1nnc(COc2ccc(Cl)cc2)n1CC	0.0208 (inactive)
CCOC(=O)c1sc(N(Cc2ccccc2)C(=O)CN2C(=O)CN(C)C2=O)nc1C	4.19 (active)
COc1cc(C2C(C(=O)c3ccc(C)o3)=C(O)C(=O)N2Cc2cccnc2)ccc1O (stereo not drawn)	-0.83 (inactive)
O=C(NCCC1=CCCCC1)C1CCN(Cc2cnn(-c3ccccc3)c2-n2cccc2)CC1	3.85 (active)
CC(=O)Nc1ccc(NC(=O)c2sc3nc4c(c(-c5ccc(C)cc5)c3c2N)CCC4)cc1	-0.372 (inactive)
Fc1ccc(-c2ccc(-c3nn4c(-c5ccco5)nnc4s3)o2)cc1	-8.2 (active)
COC(=O)CCCC1=CC2=CC(=O)C(C)(OC(=O)c3cccs3)C(=O)C2=CN1c1cccc(C#N)c1 (stereo not drawn)	-2.03 (inactive)
O=[N+]([O-])c1ccccc1NCc1ccc(Cl)cc1	-0.347 (inactive)
COC(C[C@@H](O)C[C@@H](O)[C@H](C)OCc1ccccc1)OC	-0.417 (inactive)
O=C(CCN1C(=O)c2ccccc2C1=O)NCCN1CCOCC1	-0.649 (inactive)
CCCCN1C(N)=NC[C@@H]1CC1CCCCC1	-1.39 (inactive)
COc1ccccc1C1=CC(=O)CCC1	-0.483 (inactive)
O=C(Cn1cnc2c(cnn2-c2ccccc2)c1=O)NCc1ccccc1	-0.925 (inactive)
Cc1nnc2sc(-c3ccco3)nn12	-0.595 (inactive)
CCCNC(=O)Nc1ccccc1C(=O)Nc1ccc(OC)cc1	1.39 (inactive)

Compound	B-score
O=C(NC(Nc1nc2ccc([N+](=O)[O-])cc2s1)(C(F)(F)F)C(F)(F)F)c1ccccc1	-6.22 (active)
CCCn1c(SCC(=O)Nc2cccc(C(=O)OCC)c2)nnc1-c1ccoc1C	-0.483 (inactive)
CCC(C)[C@@H](C(=O)N1CCNCC1)n1cc(CCCCN)nn1 (stereo partly drawn)	-0.575 (inactive)
COC(=O)CNC(=O)c1ccccc1[N+](=O)[O-]	-0.561 (inactive)
Cc1cn(C)c(=O)n(C)c1=O	-1.72 (inactive)
CC1(C)OC(=O)N2CCc3ccccc3C21C (stereo not drawn)	-8.52 (active)
NC1=NC[C@@H](Cc2ccc(O)cc2)N1CC1CCCCC1	0.203 (inactive)
COC(C[C@@H]1O[C@@H]1C(=O)[C@H](C)OCc1ccccc1)OC	-1.33 (inactive)
COC(C[C@@H](O)C[C@H](O)[C@H](C)OCc1ccccc1)OC	0.0993 (inactive)
CC(C)=CCc1c(O)c(CC=C(C)C)c2occ(-c3ccc(O)cc3)c(=O)c2c1O	1.79 (inactive)
CCOC(=O)c1ccc(NC(=O)c2c(NCc3ccccc3)[nH]c(=O)[nH]c2=O)cc1	-0.0313 (inactive)
CC[C@H](C)[C@@H](C(=O)N1CCNCC1)n1cc([C@@H](N)Cc2ccc(O)cc2)nn1	0.00778 (inactive)
COc1ccc(N2C(=O)C3CCCN3C2c2cc(OC)c(OC)cc2OC)cc1 (stereo not drawn)	-1.27 (inactive)
C1=C(CCNc2ncnc3c2cnn3-c2ccccc2)CCCC1	1.22 (inactive)
O=C(Nc1ccccc1F)c1cc(S(=O)(=O)N2CCCCC2)cs1	0.695 (inactive)
CC(NC(=O)Nc1ccccc1)C(c1cccs1)N1CCN(c2ccccc2)CC1 (stereo not drawn)	-0.314 (inactive)
CCOC(=O)C1=C(C)Nc2sc(C(=O)c3ccc(Br)cc3)c(N)c2C1c1ccc(C(=O)OC)cc1 (stereo not drawn)	2.41 (active)
CCOC(=O)c1sc(NC(=O)c2ccncc2)nc1C	0.297 (inactive)
CCOC(=O)c1sc(NC(=O)CSc2nc3c(c(=O)n2-c2ccccc2)SCC3)c(C(=O)OCC)c1C	0.723 (inactive)
COc1ccccc1C1C2=C(COC2=O)Nc2cc3c(cc21)OCO3 (stereo not drawn)	-2.97 (active)
Cc1cc(N2CCN(S(=O)(=O)c3ccc(C)c(C)c3)CC2)c2ccccc2n1	3.23 (active)
NC(=O)c1sc2nc3c(c(-c4ccccc4)c2c1N)CCC3	0.0164 (inactive)
COc1ccc(N2C(=O)C3CCCN3C2c2cccc(OC)c2)cc1 (stereo not drawn)	-2.41 (active)
CN1CCN(C(CNS(=O)(=O)c2cccs2)c2cccnc2)CC1 (stereo not drawn)	-0.00301 (inactive)
CCC(=O)NCCc1nc2ccccc2n1CC	-0.73 (inactive)

Compound	B-score
COc1ccc(CN2[C@@H](CC(=O)O)c3cc(F)ccc3S2(=O)=O)cc1	1.13 (inactive)
COc1ccc(NC(=O)c2ccc(OC)cc2)cc1	-1.02 (inactive)
CCOC(=O)C1=C(C)NC(C)=C(C(=O)OCC)C1c1ccccn1	-1.62 (inactive)
NC(=O)CC(NC(=O)Cc1cccc2ccccc12)c1ccc(NCc2cc(F)ccc2F)c([N+](=O)[O-])c1 (stereo not drawn)	0.0495 (inactive)
Cn1ccnc1-c1nnn(-c2ccc(F)cc2)n1	-0.732 (inactive)
CCOC(=O)c1ccc(NC(=O)c2c(N)n(C)c(=O)[nH]c2=O)cc1	-0.175 (inactive)
COC(=O)COc1cccc2c(=O)n(CC(=O)NCCc3ccc(OC)c(OC)c3)ccc12	-1.43 (inactive)
CCO[C@@H]1OC(C(N)=O)=C[C@H](c2ccc(Br)cc2)[C@H]1CCCO	-0.185 (inactive)
COCCN1C(=O)N[C@@H](c2ccccc2)C(C(=O)OC)=C1C	-0.275 (inactive)
O=C(CCNS(=O)(=O)c1ccccc1C(F)(F)F)NCc1ccc2c(c1)OCO2	-3.26 (active)
c1ccc2[nH]c(-c3nc4ccccc4[nH]3)nc2c1	0.0135 (inactive)
COC(=O)c1ccccc1NC(=O)c1ccccc1NS(C)(=O)=O	0.686 (inactive)
Cc1ccc(CNC(=O)c2ccc3c(c2)S(=O)(=O)c2ccccc2C3=O)cc1	0.00832 (inactive)
COC(C/C=C/C(=O)[C@@H](C)OCc1ccccc1)OC	0.0548 (inactive)
Cc1cc(C)n(-c2nnc(C)n2NC(=O)c2cccc(Cl)c2)n1	-8.7 (active)
C[C@@H]1CC[C@]2(O[C@@H](CCO)C[C@H](O)[C@H]2O)O1	-0.347 (inactive)
CCOC(=O)c1c(C2CC2)csc1NC(=O)CSCc1c(C)noc1C	0.395 (inactive)
COC(C[C@H](O)CC(=O)[C@@H](C)OCc1ccccc1)OC	-0.99 (inactive)
COC(=O)c1sc(NC(=O)c2ccc(OC)cc2OC)nc1C	-0.655 (inactive)
O=C(O)c1ccccc1NC(=S)NC(NC(=O)c1ccccc1[N+](=O)[O-])C(Cl)(Cl)Cl (stereo not drawn)	-2.89 (active)
O=C(CCCN1C(=O)c2cccc3cccc(c23)C1=O)N1CCN(Cc2ccc3c(c2)OCO3)CC1	3.8 (active)
CCO[C@H]1OC(C(=O)N2CCN(Cc3ccccc3)CC2)=C[C@@H](c2cn(C(C)=O)c3ccccc23)[C@@H]1CCCO	-0.181 (inactive)
O=C(Nc1cccc2ccccc12)N1CCN(Cc2ccc3c(c2)OCO3)CC1	0.465 (inactive)

Reference: PubChem BioAssay AID449768 (Vanderbilt High Throughput Screening Facility, 2010)
